The list is not random: actives were taken first. Their share in the collection is about 31%.
CYP2C9 inh – human CYP2C9 inhibition; CYP2C9 Supersomes, luciferin-H conversion, luminescence; inhibition, % at 5 µM; 96,000 compounds, 20% hits; AID 777;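 active means blocking of liver enzyme CYP2C9 beyond about 50% at 5 µM, limit read from the data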
Target sequence (P11712 whole entry, looked up): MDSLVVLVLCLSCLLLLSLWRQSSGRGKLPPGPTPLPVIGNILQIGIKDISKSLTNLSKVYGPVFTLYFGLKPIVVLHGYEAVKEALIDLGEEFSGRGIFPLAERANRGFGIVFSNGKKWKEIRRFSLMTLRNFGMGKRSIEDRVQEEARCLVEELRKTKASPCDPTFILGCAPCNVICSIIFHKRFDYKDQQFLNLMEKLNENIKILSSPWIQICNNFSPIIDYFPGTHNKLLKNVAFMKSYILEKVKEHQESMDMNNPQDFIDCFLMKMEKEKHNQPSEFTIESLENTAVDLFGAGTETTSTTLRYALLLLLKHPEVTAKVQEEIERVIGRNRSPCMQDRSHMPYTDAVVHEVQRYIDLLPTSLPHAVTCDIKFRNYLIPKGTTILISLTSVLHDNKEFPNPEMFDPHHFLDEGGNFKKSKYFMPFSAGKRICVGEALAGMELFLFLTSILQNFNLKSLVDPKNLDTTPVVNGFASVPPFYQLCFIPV
CYP2C19 inh – human CYP2C19 inhibition; 96,000 compounds, 21% hits; inhibition, % at 5 µM; CYP2C19 Supersomes, luciferin-H EGE luminescence, 30 min; P33261;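 active means CYP2C19 inhibition above a set limit at 5 µM in the primary screen, cut at about 50% in these data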
CYP2C19 act – activators of human cytochrome P450 2C19. recombinant CYP2C19, luciferin-H EGE luminescence; hits give high values; 0 = fully inhibited enzyme, 1 = untreated enzyme. AID 1025. P33261. activation factor at 5 µM. 96,000 tested, under 10 active;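 active means activation factor of at least 2 at 5 µM in the primary screen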
CYP2C9 act – increases human cytochrome P450 2C9 activity. AID 1024. recombinant CYP2C9, luciferin-H conversion, luminescence; hits give high values; factor 1 = untreated enzyme, 0 = blocked. activation factor at 5 µM. 96,000 compounds, 1.4% hits;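 active means activation factor of 2 or more for CYP2C9 at a 5 µM dose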
Large screens that a line does not name were inactive.

COc1ccc(C2CC(c3cccc(C)c3)n3nc(N)nc3N2)cc1 (stereo not given)	none
CCOc1nc(Nc2ccc(OC)cc2)nc(OCC)n1	none
Cc1c(C(=O)NCCC2=CCCCC2)cccc1[N+](=O)[O-]	none
CC(=O)c1c(C)[nH]c(C(=O)OCC(=O)NCCc2ccc(F)cc2)c1C	none
CC1(O)CC(=O)N(c2ccccc2)O1 (stereo not given)	none
O=C(OCCCC(=O)N1CCOCC1)c1ccccc1	none
Cc1cc(N2CCN(c3nc4ccccc4s3)CC2)n2ncnc2n1	none
Cc1nc2cc(N3CCOCC3)c(NC(=O)C3CC3)cc2c(=O)n1Cc1ccccc1	none
Cc1cc(S(=O)(=O)N2CCCC2)ccc1OCC(=O)N1CCOCC1	none
CCOc1cccc2sc(=NC(=O)c3ccc(S(=O)(=O)N4CCOCC4)cc3)n(C)c12	CYP2C9 inh 56.0
COc1ccc2c(c1)c(=O)oc1cc(OCC(=O)N3CCC(C)CC3)ccc12	CYP2C19 inh 98.9
O=C(NCc1cccnc1)NC(C(F)(F)F)C(F)(F)F	CYP2C19 inh 66.4
O=C(NCc1ccco1)c1cc(S(=O)(=O)N2CCCc3ccccc32)ccc1Cl	CYP2C19 inh 80.9
COc1ccccc1NC(=O)C1=C(C)N(c2ccccc2)C(=S)NC1c1cccc(C(F)(F)F)c1 (stereo not given)	CYP2C9 inh 96.4, CYP2C19 inh 92.5
COc1ccc(C(=O)n2nc(C)cc2C)cc1Br	CYP2C19 inh 70.3
Clc1cccc(Cl)c1CSc1cc2c(nn1)-c1ccccc1CC2	none
COc1ccc(N2C(=O)C3CCCN3C2c2ccccc2Cl)cc1 (stereo not given)	none
CN1CCCC(OC(=O)CCCCC(=O)OC2CCCN(C)C2)C1 (stereo not given)	none
Cc1ccc(NC(=S)NC(=O)c2c(-c3ccccc3Cl)noc2C)cc1	none
Cc1noc(C)c1COc1cccc(C(=O)Nc2ccc(OCc3ccccc3)cc2)c1	CYP2C9 inh 73.1, CYP2C19 inh 62.5
O=[N+]([O-])c1ccc2c(c1)C(N1CCOCC1)/C(=C/COc1ccc3ccccc3c1Br)O2 (stereo not given)	CYP2C19 inh 52
CCOc1ccc(N/C(=C(/C(Cl)=C(Cl)Cl)[N+](=O)[O-])n2cncn2)cc1	CYP2C9 inh 68, CYP2C19 inh 61
Fc1ccc(C[n+]2csc3ccccc32)cc1	CYP2C9 inh 60.3
COc1cccc(C2OC(=O)c3ccccc3N2C(C)=O)c1OC(C)=O (stereo not given)	none
Clc1ccccc1-c1ccc(/C=N/n2cnnc2)o1	CYP2C19 inh 62
CNC(=O)CN1C(=O)c2cccc3cccc1c23	none
Cc1ccc2c(CC(=O)OC(C)C(=O)NCc3ccc4c(c3)OCO4)coc2c1 (stereo not given)	CYP2C9 inh 94, CYP2C19 inh 53
Cc1ccc(CC2(O)CC(C)N(C)CC2C)c(C)c1 (stereo not given)	none
O=C(Nc1ccc(Br)cc1Cl)Nn1cnnc1	none
CCN(CC)C(=O)CNC(=O)Cc1ccc(Cl)cc1	none
CCOc1cc(S(=O)(=O)Nc2ccc(CC)cc2)ccc1Cl	CYP2C9 inh 80.1
O=C(COc1ccc(Cl)cc1)Nc1ccc(Cl)cn1	CYP2C19 inh 68
CCn1c(SCc2nc3sc(C(=O)O)c(C)c3c(=O)[nH]2)nc2ccccc21	CYP2C9 inh 55
O=C(NCCN1CCOCC1)c1ccc2ccccc2c1	none
CC(c1ccccc1)C(CC(=O)O)C(=O)NC1CCCCC1 (stereo not given)	none
CC1(C)CC(=O)C=C(Nc2ccccc2O)C1	none
CCCOC(=O)c1c(NC(=O)CSc2nc(-c3ccco3)cc(C(F)(F)F)n2)sc(C(=O)OC)c1C	CYP2C9 inh 69.5
CCOc1ccc(N(CC)C(=O)COc2cc(=O)n(CC)c3ccccc23)cc1	CYP2C9 inh 94.4, CYP2C19 inh 69.9
O=C(CN1C(=O)c2cccc3cccc1c23)Nc1ccc(S(=O)(=O)Nc2nccs2)cc1	none
CCOc1ccc(OCCOCCn2ccnc2)cc1	CYP2C19 inh 98
CCCCc1cc(=O)oc2cc(C)cc(O)c12	CYP2C9 inh 68, CYP2C19 inh 55
CCCOc1ccc(OCCNC2CCCC2)cc1	none
CCCc1cc(=O)oc2cc(Oc3ncccn3)ccc12	CYP2C19 inh 87.6
CS(=O)(=O)c1nc2ccccc2n1Cc1ccccc1	none
O=C(NC1CC2CCCC(C1)N2C(=O)NC1CCCCC1)c1ccccc1 (stereo not given)	none
Cc1ccccc1S(=O)(=O)Oc1ccccc1C(=O)Oc1ccccc1	CYP2C9 inh 50.3
Cc1cccc2[nH]c3c(N4CCC5(CC4)OCCO5)ncnc3c12	CYP2C19 inh 51
CCCC(C)NC(=O)c1nc(-c2ccccc2)n(-c2ccccc2)n1 (stereo not given)	CYP2C9 inh 85.8
COc1ccc(NC(=O)CNc2cccc(C#N)c2)cc1Cl	none
CCN(CC)c1nc2ccccc2nc1C(C#N)C(=O)NCCc1ccccc1 (stereo not given)	CYP2C9 inh 54.2
COC(=O)C1=C(C)N(Cc2ccc(C)cc2)C(=O)C1	none
COc1ccc(S(=O)(=O)NCCC(=O)NCc2ccc(F)cc2)cc1	CYP2C9 act 2.8
O=C(CNC(=O)c1cccs1)NC1=NCCS1	none
CCOC(=O)C1C(c2cccc(Cl)c2Cl)NC(=O)NC1(O)C(F)(F)F (stereo not given)	none
O=c1c2ccccc2[nH]c(=S)n1CCCN1CCOCC1	CYP2C19 inh 60
COc1ccc(C)cc1S(=O)(=O)N1c2ccccc2CC1C (stereo not given)	CYP2C9 inh 96, CYP2C19 inh 96
Cn1c(O)c(C=Nc2ccc(Cc3ccncc3)cc2)c(=O)n(C)c1=O	CYP2C9 inh 73, CYP2C19 inh 88
COc1cc(NC(=O)COC(=O)[C@@H]2CCCN2S(=O)(=O)c2ccc(Cl)cc2)cc(OC)c1OC	CYP2C9 inh 72
CCOCCCNC(=O)CN1CCN(Cc2ccccc2C)C1=O	none
CC(C)COc1ccc(/C=C2/Sc3ccccc3C2=O)cc1	none
O=C(NC1CCS(=O)(=O)C1)C12CC3CC(CC(C3)C1)C2 (stereo not given)	none
CCOC(=O)C1=C(C)OC(N)=C(C#N)C1c1c(C)nn(-c2ccccc2)c1Cl (stereo not given)	CYP2C9 inh 74, CYP2C19 inh 83
Cc1cccc(C)c1OCC(O)CN1CCC(CN2C(=O)c3cccc4cccc(c34)C2=O)CC1 (stereo not given)	CYP2C9 inh 57.9, CYP2C19 inh 55.2

High-throughput results (PubChem)
